What all share (experiment): NCI-60 one-dose screen, 48 h (100 = growth as untreated, 0 = no growth, -100 = all killed)
For one experiment, the system named is NCI-H23 lung. Conditions: 10 µM unless noted.
The next experiment deals with NCI-H226 lung. Conditions: 10 µM unless noted.
In the next experiment the test system is NCI-H322M lung. Conditions: 10 µM unless noted.
The subject of the next experiment is HOP-62 NSCLC. As to conditions: 10 µM unless noted.
A further experiment has as its system HOP-92 NSCLC. Conditions: 10 µM unless noted.
The next experiment has as its system A549/ATCC NSCLC. Conditions: 10 µM unless noted.
For another experiment, the system named is 786-0 renal. As to conditions: 10 µM unless noted.
A further experiment has as its system COLO 205 colon. As to conditions: 10 µM unless noted.
Another experiment relates to DU-145 prostate. Conditions: 10 µM unless noted.
The test system of the next experiment is K-562 leukemia. Conditions: 10 µM unless noted.
A further experiment concerns MALME-3M melanoma. As to conditions: 10 µM unless noted.
Another experiment relates to MDA-MB-231 breast. Conditions: 10 µM unless noted.
The next experiment deals with RXF 393 renal. As to conditions: 10 µM unless noted.
Another experiment has as its system SF-268 CNS. Conditions: 10 µM unless noted.
In another experiment the test system is SF-295 CNS. Conditions: 10 µM unless noted.
In the next experiment the test system is SF-539 CNS. As to conditions: 10 µM unless noted.
The test system of a further experiment is UACC-257 melanoma. Conditions: 10 µM unless noted.
In the next experiment the test system is M14 melanoma. Conditions: 10 µM unless noted.
A further experiment deals with NCI-H522 lung. As to conditions: 10 µM.

The panel holds about 83,000 compounds, 20% with a hit somewhere; the sample as a whole holds those more often.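 Results are percent growth after 48 hours of single-concentration exposure. 100 means growth as in untreated cells, lower positive values show inhibition; negative values down to -100 show cell death.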 Unmarked numbers belong to inactive results. Calls of active or inactive are those of the source. Rule for the calls: active = growth percent below 10; inactive = the rest.

For the compound `CC(C)=CCCC(C)c1ccc(C)c2c1OCN(CC1CCNCC1)C2` (stereo not drawn), the growth in the experiment on NCI-H23 lung was 81.9%; in the experiment with NCI-H226 lung, 103%; in the experiment with NCI-H322M lung, 99.1%; in the experiment on HOP-62 NSCLC, 95.4%; with HOP-92 NSCLC, 12.3%; in the experiment on A549/ATCC NSCLC, 54.1%. The growth is -60.1% (active) in the experiment on 786-0 renal; 75.9% in the experiment on COLO 205 colon; 93.9% with DU-145 prostate; 0.575% (active) in the experiment with K-562 leukemia; 94.1% in the experiment with MALME-3M melanoma; 68.8% in the experiment with MDA-MB-231 breast. The growth with RXF 393 renal is 55.2%; with SF-268 CNS, 93%; in the experiment on SF-295 CNS, 98.7%; in the experiment with SF-539 CNS it was 76.9%; in the experiment on UACC-257 melanoma it was 24.6%; in the experiment with M14 melanoma, -95.4% (active).

Take `O=C1c2cccc(NCCN=Cc3ccccc3O)c2C(=O)c2c(NCCN=Cc3ccccc3O)cccc21`: the growth in the experiment on NCI-H23 lung was 27.8%; with NCI-H226 lung, 73.1%; with NCI-H322M lung, -19.2% (active); in the experiment on HOP-62 NSCLC, 17.6%; in the experiment on HOP-92 NSCLC, -38.3% (active); in the experiment with A549/ATCC NSCLC, 25.7%. Further, the growth with 786-0 renal was 36.7%; with COLO 205 colon, 8.33% (active); with DU-145 prostate, 16%; in the experiment with K-562 leukemia, 38%; in the experiment with MALME-3M melanoma it was 21.8%; in the experiment on MDA-MB-231 breast it was 21%. Further, the growth with RXF 393 renal was 33.9%; with SF-268 CNS, 7.05% (active); in the experiment on SF-295 CNS it was 49.8%; in the experiment with SF-539 CNS, 22.4%; in the experiment on UACC-257 melanoma, 94.6%.

As for `CCSCC1CC(O)(c2ccccc2)C(c2ccccc2)C(c2ccc(Cl)cc2)O1` (stereo not drawn), the growth in the experiment on NCI-H23 lung is 14.7%; in the experiment with NCI-H226 lung, -1.26% (active); in the experiment with NCI-H322M lung it was 18%; with HOP-62 NSCLC, 16.4%; in the experiment on HOP-92 NSCLC, -3.51% (active); in the experiment with A549/ATCC NSCLC it was -23.1% (active). For the same compound, the growth in the experiment with 786-0 renal was 3.26% (active); with COLO 205 colon it was -100% (active); in the experiment with DU-145 prostate, 18.2%; with MALME-3M melanoma, -34.7% (active); in the experiment on MDA-MB-231 breast it was -26% (active); in the experiment with RXF 393 renal, -30.9% (active). Besides, the growth was 17.3% in the experiment with SF-268 CNS; -54.1% (active) in the experiment with SF-295 CNS; -16.4% (active) in the experiment on SF-539 CNS; -11.5% (active) with UACC-257 melanoma; 14.3% with M14 melanoma.

As to `CCSc1nc(-c2ccc(F)cc2)c(C#N)c(=O)[nH]1`, the growth with NCI-H23 lung was 95.2%; in the experiment with NCI-H226 lung it was 98.7%; in the experiment with NCI-H322M lung, 101%; in the experiment with HOP-62 NSCLC, 110%; in the experiment on HOP-92 NSCLC it was 131%; in the experiment on NCI-H522 lung, 96.8%. Moreover, the growth in the experiment on 786-0 renal is 108%; in the experiment with COLO 205 colon it was 126%; in the experiment on DU-145 prostate, 122%; in the experiment with K-562 leukemia, 124%; in the experiment on MALME-3M melanoma it was 85.1%; in the experiment on MDA-MB-231 breast, 114%. The growth in the experiment on RXF 393 renal was 104%; in the experiment with SF-268 CNS, 116%; in the experiment with SF-295 CNS it was 103%; in the experiment with SF-539 CNS it was 108%; in the experiment on UACC-257 melanoma, 102%; in the experiment on M14 melanoma, 110%.

`CCN1CCN(c2nc(NNC(=O)Cc3ccccc3)nc(N3CCN(C(c4ccccc4)c4ccccc4)CC3)n2)CC1`: the growth in the experiment with NCI-H23 lung is 95.1%; with NCI-H226 lung, 95%; in the experiment on NCI-H322M lung, 105%; in the experiment with HOP-62 NSCLC, 74.5%; with HOP-92 NSCLC it was 82.9%; with A549/ATCC NSCLC, 46.6%. The growth with 786-0 renal was 64.1%; in the experiment with COLO 205 colon, -41.3% (active); in the experiment with DU-145 prostate, 63.5%; in the experiment with K-562 leukemia, 2.28% (active); in the experiment with MALME-3M melanoma, 77%; in the experiment on MDA-MB-231 breast, 82.7%. Moreover, the growth with RXF 393 renal is 66.6%; in the experiment with SF-268 CNS, 82%; in the experiment on SF-295 CNS, 68.3%; in the experiment on SF-539 CNS it was 86.8%; in the experiment with UACC-257 melanoma it was -51.5% (active); with M14 melanoma it was -68.2% (active).

Values taken from PubChem BioAssay (NCI).
